Only some compounds are listed: those with a hit (about 4.5% of all), similar ones and a draw of the others.
HDAC3 inh – HDAC3 deacetylase inhibitors, primary screen, biochemical, fluorescence, cell-free homogeneous; Histone deacetylase 3 (Homo sapiens), O15379; recombinant HDAC3, fluorogenic peptide/trypsin coupled; inhibition, % at 8.3 µM; actives 0.15% (n = 320,000); AID 2718, 2010; in the data active = inhibition above about 26%, passing the limit was not always enough; inconclusive = no clear call, values can overlap the other calls
ALR inh – inhibitors of human ALR sulfhydryl oxidase, primary screen, biochemical, H2O2 detection, HRP-luminol luminescence, single point. FAD-linked sulfhydryl oxidase ALR (Homo sapiens), P55789. purified ALR, DTT oxidation. inhibition, % (concentration not given with the values). actives 3.8% (n = 290,000). AID 485317, 2010;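 active = mean replicate inhibition above about 79%, with every replicate also reaching it, limit read from the data; inconclusive = only one of the two criteria met; inactive = mean below limit and not every replicate reaching it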
Target sequence (P55789 whole entry, looked up): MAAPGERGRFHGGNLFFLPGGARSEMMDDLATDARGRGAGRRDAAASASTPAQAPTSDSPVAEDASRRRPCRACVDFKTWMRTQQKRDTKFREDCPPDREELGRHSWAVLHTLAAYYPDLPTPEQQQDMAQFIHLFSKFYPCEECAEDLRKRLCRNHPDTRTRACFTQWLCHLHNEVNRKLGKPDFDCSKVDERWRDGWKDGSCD
Rtt109 Vps75 – inhibitors of C. albicans Rtt109/Vps75 HAT, primary screen, biochemical, ThioGlo CoA-SH fluorescence, plate reader; Histone acetyltransferase RTT109 (Candida albicans (strain SC5314 / ATCC MYA-2876)), …; purified Rtt109/Vps75, 4 h; inhibition, % at 34.9 µM; actives 0.16% (n = 330,000);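 active = inhibition of at least 50% in every replicate; inconclusive = best replicate reaches 50% inhibition but some replicates fall short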
Target sequence (Q5AAJ8 whole entry, looked up): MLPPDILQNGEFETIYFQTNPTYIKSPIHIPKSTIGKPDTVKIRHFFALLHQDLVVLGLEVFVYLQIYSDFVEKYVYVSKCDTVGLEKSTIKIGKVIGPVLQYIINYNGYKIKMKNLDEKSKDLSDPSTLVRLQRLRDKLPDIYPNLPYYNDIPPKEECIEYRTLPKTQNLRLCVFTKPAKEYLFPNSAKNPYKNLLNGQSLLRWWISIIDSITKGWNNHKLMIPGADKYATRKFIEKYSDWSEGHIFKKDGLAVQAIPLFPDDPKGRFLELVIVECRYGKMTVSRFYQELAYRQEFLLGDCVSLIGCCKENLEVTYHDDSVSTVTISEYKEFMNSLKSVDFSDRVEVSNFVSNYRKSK
GRK2 aptamer HTS – compounds blocking aptamer binding on GRK2 – biochemical, human GRK2, bead flow cytometry, HTS, primary screen; Beta-adrenergic receptor kinase 1 (Homo sapiens), P25098; FAM-aptamer displacement from GRK2; inhibition of aptamer binding, % at 10 µM; actives 0.59% (n = 330,000); AID 488847, 2010;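 active = inhibition of aptamer binding above 40%, roughly 3 SD of noise, on plates passing a quality check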;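 note: median bead fluorescence of bound FAM aptamer so fluorescent compounds give negative values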
Rce1 inhib – yeast Rce1p protease inhibitors, primary screen, biochemical, fluorescence, cell-free homogeneous; CAAX prenyl protease 2 (Saccharomyces cerevisiae (strain ATCC 204508 / S288c)), Q03530; yeast membranes, quenched prenylated peptide cleavage fluorescence; calls only; actives 0.27% (n = 290,000);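 active = fall in fluorescence gain of 50% or more versus controls, with final raw signal at or below 3038400; inconclusive = same 50% fall but final raw signal above 3038400; inactive = fall in fluorescence gain under 50%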;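 note: plate controls were neutral control wells for no effect and wells lacking membranes for full effect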
Efflux pump inh – inhibitors of Candida efflux pumps in yeast, primary screen, S. cerevisiae, Nile Red, multiplex | S. cerevisiae Candida pump triplex | inhibition, % at 10 µM | actives 0.44% (n = 330,000) | AID 485275, 2010;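 active = plate passing quality check with inhibition over a set limit, or well fluorescence over plate mean plus 4 SD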;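 note: Nile Red retained in pooled yeast measured as flow cytometry median fluorescence; 0% = buffer negative control and 100% = Enniatin B positive control; higher means more Nile Red kept so more efflux inhibition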
* hit, by the source's call; i = inactive; ? = inconclusive; nt = no result shown; + = active, no number.

SMILES	HDAC3 inh	ALR inh	Rtt109 Vps75	GRK2 aptamer HTS	Rce1 inhib	Efflux pump inh
O=C(O)C1CCN(C(=O)c2cccc3ccccc23)CC1	0	0	4	2	i	0
COC(=O)c1ccc(N)cc1O	-4	6	3	1	i	0
CCc1ccc(C2=CSC3=NCCN23)cc1	3	59	8	3	i	0
C=CCN1C(=O)C(=O)N(CC(=O)NCC(=O)Nc2ccc(F)c(F)c2F)C1=O	-1	-5	-4	5	nt	0
CC(C)[N+](C)(C)CC(O)CN(c1ccccc1)c1ccccc1 (stereo not drawn)	1	98*	-5	0	i	0
CCCCOc1ccc(C(=O)CCN2CCCCC2)cc1	6	98*	3	0	i	0
CCOc1cc(/C=N/Nc2nc(N3CCCC3)nc(N3CCCC3)n2)ccc1O	8	99*	nt	2	i	0
COc1cccc(NC(=O)CSc2ccccn2)c1	3	90*	-16	3	i	0
CC(C)(C)OC(=O)C[C@H]1C/C=C\C[C@H](CC(=O)N(CCO)Cc2ccccc2)C(=O)N[C@@H](Cc2ccccc2)COC1=O	-2	0	6	5	nt	0
c1ccc2c(c1)Nc1cc3ccccc3cc1S2	-1	-14	6	0	i	0
O=c1c(-c2ccc(Br)cc2)coc2c(CN3CCCCC3)c(O)ccc12	nt	nt	5	nt	i	nt
Cc1cc(C(=O)OCC(=O)N2CCC(C)CC2)c2ccccc2n1	2	-3	-5	20	nt	0
CC(c1ccc(F)cc1)n1c(-c2cccs2)n[nH]c1=S (stereo not drawn)	-11	93*	-4	5	i	0
O=C(NCCN1CCN(c2ccccc2)CC1)c1ccccc1F	-1	99*	3	0	i	0
O=C(CCCn1c(=S)[nH]c2cc3c(cc2c1=O)OCO3)N1CCN(C2CCCCC2)CC1	15	83*	-1	3	i	0
O=C1CCc2cc(S(=O)(=O)NC3CCCCC3)cc3c2N1CC3	-2	1	-5	5	i	0
COc1ccc(S(=O)(=O)N(C)C)cc1NC(=O)Cc1ccc(S(=O)(=O)N2CCOCC2)s1	nt	nt	51*	nt	nt	nt
CC(NC(=O)COc1ccccc1)C(c1ccccc1)N1CCN(C)CC1 (stereo not drawn)	0	98*	9	0	i	0
COC(OC)c1nc(SCC(=O)Nc2cccc(Cl)c2)ncc1C(=O)O	1	99*	-3	0	i	0
N#C/C(=N\Nc1cccc(C(F)(F)F)c1)C(=O)c1csc(-c2cccnc2)n1	12	97*	-12	2	i	0
Cc1cc(C(=O)N2CCN(c3cc(Cl)ccc3C)CC2)on1	-1	-17	-1	0	i	0
COc1cccc(C=NNC(=S)NN=Cc2cccc(OC)c2OC)c1OC	nt	nt	7	nt	nt	nt
COCCn1cc(C(=O)NCCN(C)C)c2c3ccccc3n(C)c2c1=O	-6	-7	7	0	+	0
CC(C)Cn1c(-c2cccc(S(=O)(=O)N3CCOCC3)c2)n[nH]c1=S	1	86*	2	0	nt	0
C[C@H](CO)N1C[C@H](C)[C@@H](CN(C)S(=O)(=O)c2ccccc2)Oc2c(NC(=O)CCC(F)(F)F)cccc2C1=O	0	1	4	0	nt	0
SMILES	HDAC3 inh	ALR inh	Rtt109 Vps75	GRK2 aptamer HTS	Rce1 inhib	Efflux pump inh
CCOC(=O)C1=CC[C@@H](c2cc(OC)c(OC)c(OC)c2)N(S(=O)(=O)c2ccc(C)cc2)[C@H]1C(=O)OCC	2	-1	1	1	nt	0
COc1cccc(C(=O)NN2C(=S)N(c3ccccc3)C(=O)C2CC(N)=O)c1 (stereo not drawn)	-1	nt	-6	1	i	0
Oc1c(Cl)cc(Cl)cc1CNc1nc2ccccc2[nH]1	-9	99*	11	0	i	0
O=C(COC(=O)COc1ccc(Cl)cc1)NC1CCCC1	-6	-1	2	0	nt	0
O=C(COC(=O)C1CC2CCCC(C1)C2=O)NNC(=O)c1ccccc1F (stereo not drawn)	0	-9	-3	0	i	0
Cc1ccc(S(=O)(=O)N2CCN=C2SCc2cccnc2)cc1	-6	98*	-18	0	i	0
O=C(C[n+]1cc(-c2ccc(F)cc2)n2c1CCC2)Nc1nc(-c2ccccc2)cs1	4	-62	24	0	i	0
COc1ccc(CNC(=O)CN2C(=O)NC(c3ccccc3)(c3ccccc3)C2=O)cc1	-1	-8	6	0	nt	0
O=C(Cn1nnc(-c2ccccc2)n1)OCc1csc(-c2ccccc2)n1	-4	99*	0	3	i	0
Cc1ccc(NC(=O)C2CCN(S(=O)(=O)c3ccc(F)cc3)CC2)cc1	-4	-21	-15	2	i	0
CN(C)CCCNS(=O)(=O)c1ccc(N2CCC(c3ccc(Cl)cc3)=N2)cc1	-224	91*	nt	0	?	0
COc1ccc(NC(=O)c2cc(C)cc(C)c2)cc1S(=O)(=O)N1CCCCC1	1	-1	14	0	nt	0
O=C1c2c(O)ccc(O)c2C(=O)c2c(NCCNCCO)ccc(NCCNCCO)c21	0	100*	4	99*	nt	0
CC1(C)Oc2ccc(C(=O)NC3CCCCC3)cc2N(CC#N)C1=O	-7	13	16	0	i	0
CCc1nnc(NC(=O)CSc2nc3[nH]c(=O)cc(O)c3s2)s1	0	99*	-15	0	nt	0
Cc1ccc(S(=O)(=O)NC(=O)c2cc(C)n(-c3ccc(N(C)C)cc3)c2C)cc1	-7	95*	3	0	i	0
Cc1ccc(C(=O)N2CCN(C(=O)C3CCCO3)CC2)cc1 (stereo not drawn)	-5	0	-3	1	nt	0
COc1ccccc1-n1cc(-c2ccccc2)[nH]c1=S	4	50	nt	3	i	0
COc1ccc(CNc2ncccn2)cc1OC	1	-3	4	0	i	0
Cc1cccc(N(CC(=O)N2CCCCCC2)S(C)(=O)=O)c1	-3	1	1	1	i	0
Oc1cc(O)cc(-c2cc3ccc(O)cc3o2)c1	-128	99*	-5	0	?	0
